From PubChem BioAssay
Calls of active or inactive are those of the source.

Experiments:
Albumin (Bos taurus) = Albumin (Bos taurus) (UniProt P02769); test: bovine serum albumin binders on microarray, profiling panel, artefact control for SMM control protein annotation, biochemical, small-molecule microarray, Alexa647 label, 635/667 nm fluorescence (AID 1118); details: BSA-A647 binding, fluorescence 635 nm, higher = more signal;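 note: score merges 667 nm emission intensity and signal-to-noise per printed compound spot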
[1] = small-molecule microarray binders of probe aXIP, primary screen, biochemical, NeuroSMM set, 635/667 nm fluorescence (AID 1119); details: higher = more signal, called active from +8 up or from −8 down;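 note: probe is the protein aXip251-270 applied at 1 µg/mL to compound-printed slides; binding of probe to printed compounds measured as 667 nm fluorescence plus signal to noise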
[2] = small-molecule binders of probe aNOTCH3, primary screen, biochemical, small-molecule microarray, 635/667 nm fluorescence (AID 1120); details: higher = more signal;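 note: probe is a biotin-tagged antibody raised against NOTCH3 rather than NOTCH3 protein; score merges spot fluorescence near 667 nm with spot signal to noise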
[3] = small-molecule binders of probe aNOTCH2, primary screen, biochemical, small-molecule microarray, 635/667 nm fluorescence (AID 1121); details: higher = more signal;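 note: score merges feature fluorescence read at 667 nm with its signal to noise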
[4] = biological target: Carbonic anhydrase 2 (Homo sapiens) (UniProt P00918); test: CAII small-molecule binders, profiling panel, biochemical, small-molecule microarray, Alexa647-labelled CAII (AID 1122); details: CAII-A647 binding fluorescence, higher = more signal
[5] = COS7 lysate on small-molecule microarray, probe aHis, 635 nm (AID 1123); details: COS7 cell lysate, fluorescence, higher = more signal;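 note: z-score combines 667nm fluorescence intensity with signal-to-noise per printed compound spot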
[6] = compound binding in COS7 lysate, probe aLAP1, primary screen, cell lysate, small-molecule microarray (AID 1124); details: probe aLAP1, fluorescence, higher = more signal;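 note: lysate comes from COS7 cells expressing LAP1 and is applied at 0.3 µg/mL; score merges spot fluorescence near 667 nm with signal-to-noise over triplicate slides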
Sam68 (KHDRBS1) = test: Sam68 small-molecule binders, primary screen, biochemical, small-molecule microarray, 635 nm fluorescence (AID 1125); details: small-molecule microarray binding, higher = more signal;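 note: score merges 667 nm channel intensity with signal to noise over triplicate slides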
[7] = tested on: Chordin-like protein 2 (CHRDL2); test: CHRDL2 small-molecule binders, primary screen, biochemical, small-molecule microarray, 635 nm fluorescence (AID 1126); details: small-molecule microarray binding, fluorescence 635 nm; higher = more signal;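 note: printed compound slides probed with Chrdl2 protein at 4 µg/mL for 1 h at 4 C; score merges 667 nm emission intensity with signal to noise over three replicate slides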
[8] = biological target: Concanavalin-A (Canavalia ensiformis) (UniProt P02866); test: ConA small-molecule binders, primary screen, artefact control for SMM control protein annotation, biochemical, small-molecule microarray, Alexa647 label, 635 nm (AID 1127); details: ConA-A647 binding fluorescence, higher = more signal;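 note: z combines 667 nm emission intensity with signal-to-noise across three replicate slides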
[9] = anti-His antibody binders, primary screen, artefact control for SMM control protein annotation, biochemical, small-molecule microarray, 635 nm fluorescence (AID 1128); details: anti-His Alexa647 antibody binding, higher = more signal;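 note: score merges feature fluorescence with signal-to-noise for each printed compound spot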
[10] = tested on: Human papillomavirus type 1a E7 protein (residues 1-88); test: HPV1a E7 small-molecule binders, primary screen, biochemical, small-molecule microarray, residues 1-88, 635 nm (AID 1129); details: small-molecule microarray binding, fluorescence 635 nm; higher = more signal
[11] = biological target: Focal adhesion kinase 1 (Homo sapiens) (UniProt Q05397); test: small-molecule microarray binders of FAK, primary screen, biochemical, 635/667 nm fluorescence, BSA, DTT (AID 1130); details: PTK2 binding, 635 nm fluorescence, higher = more signal;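 note: composite of spot emission at 667 nm and signal to noise over triplicate slides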
[12] = tested on: Fibrinogen (Alexa647-labelled); test: fibrinogen binders on compound microarrays, profiling panel, artefact control for SMM control-protein annotation, biochemical, small-molecule microarray, 635/667 nm fluorescence (AID 1131); details: fibrinogen-A647 binding fluorescence, higher = more signal;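 note: z-score merges 667 nm fluorescence with per-spot signal-to-noise over triplicate slides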
[13] = biological target: Follistatin (Homo sapiens) (UniProt P19883); test: follistatin binders on small-molecule microarrays, primary screen, biochemical, small-molecule microarray, 635/667 nm fluorescence (AID 1132); details: FST binding, 635 nm fluorescence, higher = more signal
[14] = biological target: Fibroblast growth factor 2 (Homo sapiens) (UniProt P09038); test: FGF2 binders on small-molecule microarrays, primary screen, biochemical, small-molecule microarray, 635/667 nm fluorescence (AID 1133); details: small-molecule microarray binding, FGF2, fluorescence 635/667; higher = more signal
[15] = mitochondrial membrane potential change in A549 cells, profiling panel, cell-based, JC-1 fluorescence, basal, 24 h, 100 nL (AID 1138); details: higher = more signal;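 note: A549 lung adenocarcinoma cells under basal conditions with no added stimulus; test concentration not given here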
Lefty1 = Lefty1 binders on small-molecule microarrays, primary screen, biochemical, small-molecule microarray, 635/667 nm fluorescence (AID 1139); details: small-molecule microarray binding, fluorescence 635/667; higher = more signal
[16] = tested on: wheat germ agglutinin (Triticum aestivum), Alexa647-labelled; test: wheat germ agglutinin binders on compound microarrays, profiling panel, artefact control for SMM control-protein annotation, biochemical, small-molecule microarray, 635/667 nm fluorescence (AID 1140); details: WGA-A647 binding, 635 nm fluorescence, higher = more signal;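 note: score merges 667 nm feature emission with signal to noise over triplicate slides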
[17] = biological target: Luciferin 4-monooxygenase (Photinus pyralis) (UniProt P08659); test: firefly luciferase enzyme inhibitors, primary screen, biochemical, luminescence, purified enzyme, 2006 set (AID 1141); details: SteadyGlo luminescence, 30 min, higher = more signal, called active from +8 up or from −8 down;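 note: cell-free assay with purified firefly luciferase at 100 ng per well in PBS; test concentration not given here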
Chain of Luciferin 4-monooxygenase (Photinus pyralis) (P08659 whole entry, looked up): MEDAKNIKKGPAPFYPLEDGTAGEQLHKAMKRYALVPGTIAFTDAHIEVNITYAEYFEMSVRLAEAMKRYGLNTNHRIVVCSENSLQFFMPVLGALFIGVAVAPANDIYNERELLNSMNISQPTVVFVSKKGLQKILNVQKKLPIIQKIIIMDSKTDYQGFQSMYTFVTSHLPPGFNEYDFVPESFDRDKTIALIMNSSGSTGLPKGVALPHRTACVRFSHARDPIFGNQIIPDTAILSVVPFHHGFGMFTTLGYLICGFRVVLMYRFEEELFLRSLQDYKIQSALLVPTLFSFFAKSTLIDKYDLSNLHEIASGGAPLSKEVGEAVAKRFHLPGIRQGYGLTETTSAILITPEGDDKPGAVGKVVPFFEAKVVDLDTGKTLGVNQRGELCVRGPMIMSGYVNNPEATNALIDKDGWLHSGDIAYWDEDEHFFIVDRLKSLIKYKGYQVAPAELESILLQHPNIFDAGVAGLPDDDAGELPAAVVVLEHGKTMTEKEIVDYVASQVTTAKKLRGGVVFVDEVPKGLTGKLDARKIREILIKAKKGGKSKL

Chain of Focal adhesion kinase 1 (Homo sapiens) (Q05397 whole entry, looked up): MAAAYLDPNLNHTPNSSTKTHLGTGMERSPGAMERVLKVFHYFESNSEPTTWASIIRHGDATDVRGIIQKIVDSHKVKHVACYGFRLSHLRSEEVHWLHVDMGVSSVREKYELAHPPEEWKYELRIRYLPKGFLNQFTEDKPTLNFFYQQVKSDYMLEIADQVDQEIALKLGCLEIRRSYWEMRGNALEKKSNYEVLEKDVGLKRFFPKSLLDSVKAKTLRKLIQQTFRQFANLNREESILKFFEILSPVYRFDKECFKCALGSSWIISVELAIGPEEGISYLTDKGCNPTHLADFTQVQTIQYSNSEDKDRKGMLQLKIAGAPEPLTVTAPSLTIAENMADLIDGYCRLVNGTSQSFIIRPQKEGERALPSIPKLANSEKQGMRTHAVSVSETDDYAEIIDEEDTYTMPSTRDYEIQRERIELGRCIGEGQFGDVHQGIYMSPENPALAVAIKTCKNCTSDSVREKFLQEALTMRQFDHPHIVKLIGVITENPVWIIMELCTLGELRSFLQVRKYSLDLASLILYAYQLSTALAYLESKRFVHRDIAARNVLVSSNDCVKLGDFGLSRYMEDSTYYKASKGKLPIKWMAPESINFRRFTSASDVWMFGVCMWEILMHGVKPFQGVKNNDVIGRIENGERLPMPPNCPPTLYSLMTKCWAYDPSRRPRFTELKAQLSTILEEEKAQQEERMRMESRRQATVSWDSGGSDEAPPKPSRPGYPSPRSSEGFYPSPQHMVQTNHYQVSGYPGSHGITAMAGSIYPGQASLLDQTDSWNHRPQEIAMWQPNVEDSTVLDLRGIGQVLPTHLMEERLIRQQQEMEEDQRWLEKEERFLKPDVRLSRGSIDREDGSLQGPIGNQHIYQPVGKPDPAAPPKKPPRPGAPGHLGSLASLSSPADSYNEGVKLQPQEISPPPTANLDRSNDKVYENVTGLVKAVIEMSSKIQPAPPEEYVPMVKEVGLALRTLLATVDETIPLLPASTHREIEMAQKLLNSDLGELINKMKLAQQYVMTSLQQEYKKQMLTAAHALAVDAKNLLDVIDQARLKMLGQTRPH
Chain of Albumin (Bos taurus) (P02769 whole entry, looked up): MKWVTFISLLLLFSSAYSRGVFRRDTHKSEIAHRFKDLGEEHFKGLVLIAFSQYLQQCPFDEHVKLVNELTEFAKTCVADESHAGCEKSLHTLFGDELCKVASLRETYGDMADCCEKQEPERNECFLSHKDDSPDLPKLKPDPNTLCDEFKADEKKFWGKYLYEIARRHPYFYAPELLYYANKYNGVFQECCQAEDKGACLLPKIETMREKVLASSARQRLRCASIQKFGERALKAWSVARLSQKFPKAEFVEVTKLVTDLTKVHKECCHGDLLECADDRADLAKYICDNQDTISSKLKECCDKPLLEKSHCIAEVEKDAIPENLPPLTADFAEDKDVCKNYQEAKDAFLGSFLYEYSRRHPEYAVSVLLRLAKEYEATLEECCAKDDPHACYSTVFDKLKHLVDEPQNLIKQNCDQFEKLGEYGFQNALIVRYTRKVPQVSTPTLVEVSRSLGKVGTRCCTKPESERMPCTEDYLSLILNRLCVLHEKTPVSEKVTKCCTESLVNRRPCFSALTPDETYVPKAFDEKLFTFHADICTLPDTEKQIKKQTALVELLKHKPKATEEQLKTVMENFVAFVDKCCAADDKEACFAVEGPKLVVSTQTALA
Chain of Concanavalin-A (Canavalia ensiformis) (P02866 whole entry, looked up): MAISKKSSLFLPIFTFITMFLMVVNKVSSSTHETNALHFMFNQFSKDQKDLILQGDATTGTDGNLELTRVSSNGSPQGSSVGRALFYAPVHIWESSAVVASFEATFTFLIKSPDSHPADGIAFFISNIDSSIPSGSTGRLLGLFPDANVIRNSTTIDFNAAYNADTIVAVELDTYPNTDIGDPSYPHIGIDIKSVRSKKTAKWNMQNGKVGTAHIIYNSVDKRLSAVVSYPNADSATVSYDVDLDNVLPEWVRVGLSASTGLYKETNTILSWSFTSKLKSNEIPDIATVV
Chain of Follistatin (Homo sapiens) (P19883 whole entry, looked up): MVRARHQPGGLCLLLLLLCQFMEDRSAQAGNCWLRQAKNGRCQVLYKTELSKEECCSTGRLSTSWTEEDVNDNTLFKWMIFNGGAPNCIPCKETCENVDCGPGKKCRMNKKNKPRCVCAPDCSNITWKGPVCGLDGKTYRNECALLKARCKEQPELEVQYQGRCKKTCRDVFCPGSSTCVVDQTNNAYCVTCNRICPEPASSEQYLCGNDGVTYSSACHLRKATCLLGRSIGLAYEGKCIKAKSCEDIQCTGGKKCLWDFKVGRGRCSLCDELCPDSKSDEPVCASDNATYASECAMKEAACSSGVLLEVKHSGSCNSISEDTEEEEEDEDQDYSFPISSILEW
Chain of Fibroblast growth factor 2 (Homo sapiens) (P09038 whole entry, looked up): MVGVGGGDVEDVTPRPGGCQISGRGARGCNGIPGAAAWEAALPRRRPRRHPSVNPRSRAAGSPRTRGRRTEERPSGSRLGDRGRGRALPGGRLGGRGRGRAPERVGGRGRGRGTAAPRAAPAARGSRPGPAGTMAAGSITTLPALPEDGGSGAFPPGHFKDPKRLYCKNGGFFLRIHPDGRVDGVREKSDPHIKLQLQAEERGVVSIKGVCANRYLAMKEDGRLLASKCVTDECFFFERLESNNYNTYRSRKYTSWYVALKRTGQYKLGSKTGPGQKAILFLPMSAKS

Structure (SMILES) | composite z-score (Albumin (Bos taurus)) | composite Z-score [1] | composite z-score [2] | composite z-score [3] | composite z-score [4] | composite z-score [5] | composite z-score [6] | composite z-score (Sam68 (KHDRBS1)) | composite z-score [7] | composite z-score [8] | composite z-score [9] | composite z-score [10] | composite z-score [11] | composite z-score [12] | composite z-score [13] | composite z-score [14] | z-score [15] | composite z-score (Lefty1) | composite z-score [16] | z-score [17]
COc1ccc(C(=O)Nc2cccc(CN3C(=O)[C@@]4(O[C@@H](CCn5cc(CCO)nn5)[C@H]([Si](C)(C)c5ccc(OC)cc5)[C@H]4C)c4ccccc43)c2)cc1 | -0.194 | 1.4 (inactive) | 0.149 | -0.084 | 0.411 | 0.733 | -0.046 | 1.3 | 1.05 | 1.08 | 1.38 | 1.16 | 0.582 | 0.701 | 1.35 | 1.51 | -0.0548 | 1.29 | 0.701 | -0.775 (inactive)
CC(C)(C)N1CC=CC23O[C@@H]4C=CCOC(=O)[C@@H]4[C@H]2C(=O)N(CCCCCO)[C@@H]3C1=O (stereo not given in full) | 0.485 | 1.1 (inactive) | -0.406 | -0.229 | 0.82 | 0.121 | 1.25 | -0.87 | -0.612 | -2.63 | 3.57 | -1.45 | -0.758 | -2.1 | -0.889 | -0.326 | -0.879 | -1.17 | -1.31 | 0.107 (inactive)
COC(=O)[C@]1(Cc2ccccc2N=[N+]=[N-])N=C(c2ccc(OCCCO)cc2)O[C@@H]1c1ccccc1N=[N+]=[N-] | 0.308 | -0.47 (inactive) | -0.0976 | -0.148 | 0.595 | 0.794 | 0.405 | -0.255 | -0.153 | 0.725 | 2.87 | 0.825 | 0.188 | 0.482 | 1.25 | -0.0133 | -0.856 | 0.131 | 0.149 | -1.42 (inactive)
C=CCC(OC(C)=O)[C@@H]1[C@@H](N(Cc2ccc(-c3cccc(C(F)(F)F)c3)o2)C(=O)c2ccc(C)cc2)c2cc(OCCCO)ccc2N1C(=O)c1ccc(-c2ccccc2)cc1 (stereo not given in full) | -0.405 | 0.244 (inactive) | 0.0026 | -0.115 | 0.376 | -0.0056 | -0.0012 | -0.597 | 0.031 | 0.854 | -0.488 | -0.626 | 0.134 | -0.238 | 0.65 | 0.0875 | 2.31 | 0.899 | 0.639 | -1.4 (inactive)
O=C1O[C@H](c2ccccc2)[C@H](c2ccccc2)N2[C@H]1[C@@H](C(=O)Nc1nc3ccccc3s1)[C@]1(C(=O)Nc3ccccc31)[C@H]2c1ccc(O)cc1 | 0.164 | 0.0275 (inactive) | 0.156 | -0.0873 | 0.36 | 1.66 | 0.293 | 1.02 | 0.701 | 1.07 | 0.156 | 1.24 | 0.19 | 0.921 | 1.32 | 1.47 | -2.12 | 1.08 | 0.705 | -0.647 (inactive)
[N-]=[N+]=NCc1ccccc1[C@H]1OC(c2ccc(OCCCO)cc2)=N[C@@]1(CCS(=O)(=O)c1ccccc1)C(=O)N1CCOCC1 | 1.05 | 1.09 (inactive) | 0.515 | 0.268 | 0.819 | 3.05 | 0.362 | 1.3 | -0.584 | 1.11 | 0.997 | 0.871 | 0.176 | 1.04 | 1.31 | 1.01 | -0.988 | -0.0664 | 1.35 | -1.26 (inactive)
O=C/C=C/c1ccc2c(c1)OCO2 | -0.776 | 0.16 (inactive) | -0.0883 | -0.109 | -0.0937 | -0.408 | 1.57 | 0.256 | 1.11 | 0.176 | 1.33 | 0.128 | 0.247 | -0.696 | 0.952 | 0.398 | 0.231 | 0.401 | -0.273 | -1.04 (inactive)
COC(=O)C1=CC(CCCO)=CC(C2CC2)N(Cc2sc3ccccc3c2Cl)C=C1C(=O)OC (stereo not given) | 0.932 | 0.408 (inactive) | 0.224 | -0.0209 | 0.817 | 1.55 | 1.01 | 1.3 | -0.236 | 0.949 | 3.11 | 1.25 | 1.31 | 1.04 | 0.939 | 0.0634 | 1.14 | 0.222 | 0.728 | -0.96 (inactive)
C=C(COC)/C(=C/C[C@H](OC(=O)c1ccncc1)c1cccc(OCCO)c1)c1cc(C(=O)OC)ccc1OC | 0.374 | 0.415 (inactive) | -0.0006 | -0.146 | 0.697 | 0.75 | 0.343 | 0.908 | -0.386 | -0.163 | 0.844 | 1.1 | 0.381 | 0.317 | 0.127 | 0.245 | 1.48 | 0.819 | 0.0332 | -1.04 (inactive)
CCC[C@@H]1C=C(C(=O)O)[C@H](c2ccc(C)cc2)N1S(=O)(=O)c1ccc(C)cc1 | 0.972 | 0.102 (inactive) | 0.195 | 0.0029 | 0.799 | 2.71 | 0.738 | 1.33 | -0.802 | 0.757 | 1.65 | 1.29 | 0.354 | 1.04 | 0.118 | -0.502 | -0.564 | -0.234 | 0.945 | 1.79 (inactive)
CCOC(=O)[C@H]1C/C=C/C[C@H](C(=O)OCC)C(=O)O[C@H]2[C@@H](OC)O[C@H](CO)[C@@H](OC(=O)Nc3ccc4c(c3)OCO4)[C@@H]2OC1=O | 0.783 | 0.622 (inactive) | 0.0927 | -0.0425 | 0.484 | 1.74 | 0.143 | 0.521 | -0.384 | 0.468 | 2.08 | 1.2 | 0.528 | 0.485 | -0.114 | 0.254 | -1.25 | 0.403 | -0.115 | -1.93 (inactive)
